Screens deposited in PubChem BioAssay by National Center for Advancing Translational Sciences (NCATS).
p53null 32C tox = p53 null cell cytotoxicity, permissive temperature. 55,000 compounds, 0.62% hits. H1299-neo p53 null cells, ATP luminescence, 24 h, 32C. AID 903. Potency, µM (top dose mostly 46.1 µM), hits mostly cytotoxic; also: nearly all actives have a fitted effect of over 55% in size
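We seeded p53-null H1299-neo cells, incubated them overnight at 37C, and added compounds across a range up to 46 uM. After 24 hours at 32C, ATP reagent was applied for 20 min at room temperature and luminescence recorded.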
S16 F2sN tox = toxic to S16 Pmp22-F2sN Schwann cells | S16 Pmp22-F2sN Schwann cells viability, CellTiter-Glo, 24 h | Potency, µM (top dose mostly 57.5 µM), most hits filed as cytotoxic | 43,000 compounds, 0.48% hits; also: nearly all actives have a fitted effect of over 65% in size
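Used to flag compounds lowering reporter output through toxicity, this quantitative HTS measures ATP-based CellTiter-Glo luminescence in S16 Pmp22-F2sN Schwann cells after 24 h compound exposure at 37C.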
pS6 MEF inh = mTORC1 pathway inhibition measured by phospho-rpS6. Tsc2-/- p53-/- MEF, phospho-rpS6 immunofluorescence/PI, 24 h. Potency, µM (series often up to 38.3 µM), actives largely listed as inhibitors. 44,000 compounds, 0.78% hits; also: nearly all actives have a fitted effect of over 50% in size
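Plate MEFs (Tsc2-/-, p53-/-, empty vector) in DMEM/10% FBS; after 24 h add compound, incubate 24 h at 37 degree Celsius; fix in PFA/TX-100, block, stain phospho-rpS6 and 10 uM PI; scan at 488 nm; report % positive cells.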
p53null 39C tox = p53 null cell cytotoxicity, nonpermissive temperature. H1299 p53-null (neo) cells, 39C, ATPlite viability, 24 h. Potency, µM (series often up to 46.1 µM), actives largely listed as cytotoxic. 55,000 compounds, 0.97% hits. AID 904; also: nearly all actives have a fitted effect of over 50% in size
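H1299 lung cancer cells, p53-null (H1299-neo) or expressing p53 A138V (H1299-p53A138V), were plated overnight at 37C, then exposed to compounds at up to 46 uM for 24 hr at 39C. Viability was read by ATP-based luminescence.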
OvCa metastasis = inhibitors of ovarian cancer cell adhesion and invasion in omental model | AID 1963576 | Potency, µM (highest dose often 45.8 µM), most hits filed as inhibitors | 46,000 compounds, 0.1% hits | SKOV3ip1-GFP adhesion/invasion on 3D omental model, fluorescence; also: nearly all actives have a fitted effect of over 65% in size
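qHTS, 4-pt dose (0.36-46 umol/L); SKOV3ip1-GFP, 1,200 cells/well, no FBS; primary omental fibroblast/mesothelial co-culture 48 h pre-grown; 2 h RT + 16 h 37 C; PBS wash, 4% PFA; GFP count 488/509 nm.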
PMP22 txn prim = modulators of PMP22 gene transcription in S16 Schwann cells; S16 Pmp22-F2sN Schwann cells (luciferase reporters placed in the Pmp22 gene), FLuc/NLuc coincidence luminescence, 24 h; Potency, µM (highest dose often 57.5 µM), usual class: inhibitors; 43,000 compounds, 2% hits; AID 1508649; active = clear falling dose curves in both reporters; inconclusive = both reporters move, but less clearly or upward; inactive = either reporter flat; the % is the NLuc reporter signal
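Rat S16 Pmp22-F2sN cells, 500-1,000/well in phenol red-free DMEM + 10% FBS, compound-treated 24 h (37C, 5% CO2). Luminescence: FLuc read, Stop&Glo added, NLuc read.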
Numbers stand for hits; - = inactive; ? = inconclusive; . = no result shown; [ ] = dose if it differs, or a comment. A selection: hits, their analogues and other compounds. The true share with any hit is near 3%. Unless noted, calls follow the shape of the dose curve; as a rule, active = well fitted curve in the direction sought with a large enough effect; inconclusive = small, poorly fitted or top-dose-only effect, or another doubt; inactive = no such curve, though single readings can be large; an effect the other way counts as inactive or inconclusive.

SMILES | p53null 32C tox | S16 F2sN tox | pS6 MEF inh | p53null 39C tox | OvCa metastasis | PMP22 txn prim
NC(=O)c1ncn([C@@H]2O[C@H](CO)[C@@H](O)[C@@H]2O)c1N | . | . | . | . | - | .
CCOc1cc(C2c3c(-c4ccccc4O)n[nH]c3C(=O)N2CCc2ccccc2)ccc1O (stereo unspecified) | - | - | - | - | - | ?
O=C(O)c1ccc(NC(=O)c2cc3ccccc3o2)cc1 | 12.6µM | - | - | ? | - | -
O=C(c1cc(Cc2n[nH]c(=O)c3ccccc23)ccc1F)N1CCN(C(=O)C2CC2)CC1 | . | . | . | . | - | .
Cc1ccc2nc(/C(C#N)=C/c3cccc(Br)c3)[nH]c2c1 | - | ? | 18µM | - | - | ?
COc1ccc(Cc2ccc(NC(N)=O)cc2)cc1-c1cccc(Cl)c1 | . | . | . | . | - | .
COc1ccccc1Nc1nn2c(=O)c3ccc(C(=O)NCCc4ccccc4)cc3nc2s1 | ? | 8.9µM | ? | 6.3µM | ? | 5.6µM
CCOc1ccc(-c2oc3ccc(C)cc3c(=O)c2O)cc1 | - | - | - | - | - | -
CCCCN1C(=O)C(O)(c2c(C)[nH]c3ccccc23)c2ccccc21 (stereo unspecified) | - | ? | ? | - | - | 19µM
CC1CCN(c2ccc(-c3cccc(NS(=O)(=O)c4cccs4)c3)nn2)CC1 | 7.9µM | . | - | 10µM | - | .
CN(C)CC(C)(C)CNc1nn2c(-c3ccccc3)nnc2cc1C1CCC1 | . | . | . | . | - | .
COc1cccc(NC(=O)CSc2nnc(-c3cccc(OC)c3)o2)c1 | 16µM | - | - | 6.3µM | - | -
Cn1c(C(=O)NCCc2ccccc2)cc2sc(Cl)cc21 | 11µM | - | - | 7.9µM | - | -
Cc1c(C(=O)Nc2ccc(C(=O)O)cc2)nnn1-c1ccccc1 | 13µM | - | - | ? | - | -
COc1cc(-c2nc3ccc(C)cn3c2Nc2ccc(Cl)cc2)ccc1O | - | - | - | 20µM | - | ?
C#Cc1cccc(Nc2ncnc3cc(OC)c(OCCCCCCC(=O)NO)cc23)c1 | . | . | . | . | - | .
O=C(NC1CCCCC1)c1ccc(Cn2c(SCc3ccccc3F)nc3cccnc32)cc1 | - | ? | - | - | - | -
O=C(Nc1cccc(Br)c1)c1cccc(S(=O)(=O)N2CCCCCC2)c1 | . | . | . | . | - | .
COc1cc(F)c(C(C)C)cc1-c1ccc(C(F)(F)F)cc1CN1C(=O)O[C@H](c2cc(C(F)(F)F)cc(C(F)(F)F)c2)[C@@H]1C | . | . | . | . | - | .
CC(C)(C)[C@H](NC(=O)c1ccc(N)c(Cl)c1)C(=O)N1CCC[C@@H]1C(=O)N[C@H](C#N)CC(=O)O | . | . | . | . | -[3.51 µM] | .
CCCN(CCC)CCCNC(=O)C1CCN(c2nc3ccc(CC)cc3s2)CC1 | ? | 28.2µM | 16.5µM | ? | ? | ?
Cc1c(Cl)cccc1-c1ccc(C(=O)Nc2ccc3oc(-c4cccnc4)nc3c2)o1 | - | - | 13.1µM | - | ? | -
COc1ccc(OC)c(NC(=O)c2nnn(CC(=O)Nc3ccc(C(C)C)cc3)c2N)c1 | - | - | 16µM | ? | - | -
O=c1ccn([C@@H]2O[C@H](CO)[C@H](O)[C@H]2O)c(=O)[nH]1 | . | . | . | . | - | .
Cc1cccc(C)c1OCC(=O)Nc1c(C(=O)c2ccccc2)oc2ccccc12 | - | - | - | - | 10µM | -
SMILES | p53null 32C tox | S16 F2sN tox | pS6 MEF inh | p53null 39C tox | OvCa metastasis | PMP22 txn prim
CC(=O)c1ccc(S(=O)(=O)Nc2ccc(-c3ccc(N4CCCCCC4)nn3)cc2)cc1 | - | . | - | ? | - | .
CCc1nn(CC(=O)NCc2ccccc2)c(=O)c2cccn12 | - | - | ? | 25µM | - | -
Cc1cc(=O)[nH]c2nnc(SCC(=O)Nc3cc(C(F)(F)F)ccc3Cl)n12 | - | - | - | ? | - | ?
Cc1cc(Nc2cccc(C(F)(F)F)c2)nc2ccc(NC(=O)c3cccnc3)cc12 | 28µM | ? | ? | ? | 11µM | ?
CCOc1cccc(-c2nc3ccccc3c(=O)o2)c1 | 12.6µM | - | - | ? | - | -
COC(=O)c1c(SCC(=O)Nc2cccc(Cl)c2C)[nH]c2ccccc2c1=O | - | - | - | 10µM | - | -
Cc1nn2c(=O)cc(COC(=O)c3cccc(NC(=O)c4ccc(C(C)(C)C)cc4)c3)nc2s1 | 3.2µM | - | - | 1.3µM | - | -
CN(CC=CC#CC(C)(C)C)Cc1cccc2ccccc12 | . | . | . | . | - | .
